# Test results as given in PubChem BioAssay.
# Active and inactive are the calls of the source.
# Key:
# [1] = tested on: Plasmodium falciparum Sir2 (PF13_0152, Sir2A); experiment: pfSir2 binders on small-molecule microarrays, primary screen, biochemical, small-molecule microarray, 635 nm fluorescence (AID 1098); settings: small-molecule microarray binding, fluorescence 635 nm; higher = more signal;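 note: score merges spot fluorescence intensity with its signal-to-noise ratio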
# [2] = small-molecule microarray binders of probe aDKK1, primary screen, biochemical, biotinylated probe, 635/667 nm fluorescence (AID 1099); settings: higher = more signal;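 note: score merges 667nm spot fluorescence with signal to noise across triplicate slides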
# [3] = small-molecule microarray binders of probe aCHRDL2, primary screen, biochemical, biotinylated probe, 635/667 nm fluorescence (AID 1100); settings: higher = more signal
# [4] = splicing luciferase reporter signal modulators, primary screen, spliceosome inhibition project, cell-based, HEK293, splice +/- reporter (AID 1101); settings: luminescence, 24 h, higher = more signal, called active from +8 up or from −8 down;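 note: HEK293 cells carrying a splicing-competent luciferase reporter gene; test concentration not given here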
# [5] = biological target: Fibroblast growth factor 10 (Homo sapiens) (UniProt O15520); experiment: FGF10 binders on small-molecule microarrays, primary screen, biochemical, small-molecule microarray, 635 nm fluorescence (AID 1102); settings: FGF10 binding, fluorescence 635 nm, higher = more signal
# [6] = tested on: glycogen synthase kinase-3 (GSK3A per assay name; protocol says GSK3B); experiment: GSK3 binders on small-molecule microarrays, primary screen, biochemical, small-molecule microarray, 635 nm fluorescence, GSK3A (AID 1103); settings: small-molecule microarray binding, fluorescence 635 nm; higher = more signal; note: the record names both GSK3A and GSK3B
# [7] = biological target: Epidermal growth factor receptor (Homo sapiens) (UniProt P00533); experiment: EGFR binders on small-molecule microarrays, primary screen, biochemical, small-molecule microarray, 635 nm fluorescence (AID 1104); settings: EGFR binding, higher = more signal;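 note: score merges 667 nm emission intensity with spot signal to noise over triplicate slides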
# [8] = biological target: Follistatin-related protein 3 (Homo sapiens) (UniProt O95633); experiment: FSTL3 binders on small-molecule microarrays, primary screen, biochemical, small-molecule microarray, 635 nm fluorescence (AID 1105); settings: FSTL3 binding, higher = more signal;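 note: score merges emission near 667 nm and signal to noise per printed spot across three slides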
# [9] = biological target: Dickkopf-related protein 1 (Homo sapiens) (UniProt O94907); experiment: DKK1 binders on small-molecule microarrays, primary screen, biochemical, small-molecule microarray, 635 nm fluorescence scan (AID 1106); settings: DKK1 binding, higher = more signal;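 note: score merges emission near 667 nm with signal to noise over three replicate slides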
# [10] = tested on: Inhibin beta A chain (activin A); experiment: INHBA (activin A) binders on microarrays, primary screen, biochemical, small-molecule microarray, 635 nm fluorescence scan (AID 1107); settings: small-molecule microarray binding, higher = more signal;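 note: mouse activin A protein probed at 4.33 µg/mL on printed slides; score merges bound-protein fluorescence near 667 nm with spot signal-to-noise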
# [11] = tested on: Human papillomavirus type 1a protein E7 (residues 44-93); experiment: HPV1a E7 fragment binders on microarrays, primary screen, biochemical, small-molecule microarray, residues 44-93, 635 nm fluorescence (AID 1108); settings: small-molecule microarray binding, fluorescence 635 nm; higher = more signal;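 note: E7 fragment applied at 1 µg/mL in TBST for 1 h at 4 C; score combines spot fluorescence with its signal to noise ratio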
# [12] = modulators of HCV replicon luciferase signal, primary screen, HCV replication inhibitor project, Huh7 cells, luciferase reporter (AID 1109); settings: 48 h, higher = more signal;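 note: huh7 hepatoma cells harbouring a luciferase neomycin HCV replicon reporter; luciferase luminescence as measure of HCV replicon replication; test concentration not given here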
# [13] = biological target: Left-right determination factor 2 (Homo sapiens) (UniProt O00292); experiment: LEFTY2 binders on small-molecule microarrays, primary screen, biochemical, small-molecule microarray, 635 nm fluorescence scan (AID 1110); settings: LEFTY2 binding, higher = more signal
# [14] = biological target: Calmodulin-1 (Homo sapiens) (UniProt P0DP23); experiment: CALM1 binders on microarrays, EGTA buffer, profiling panel, biochemical, small-molecule microarray, Cy5-labelled CALM1 (AID 1111); settings: Cy5-CALM1 binding fluorescence, higher = more signal;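 note: labelled calmodulin applied in Tris saline Tween buffer holding calcium plus EGTA and DTT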
# [15] = biological target: Calmodulin-1 (Homo sapiens) (UniProt P0DP23); experiment: calcium-bound CALM1 binders on microarrays, profiling panel, artefact control for SMM control-protein annotation, biochemical, small-molecule microarray, Cy5-labelled CALM1, plus calcium (AID 1112); settings: Cy5-CALM1 binding fluorescence, higher = more signal;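 note: score merges spot fluorescence with signal to noise from triplicate slides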
# [16] = small-molecule microarray binders of probe aWnt5a, primary screen, biochemical, biotinylated probe, 635/667 nm fluorescence (AID 1113); settings: higher = more signal;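 note: score merges 667 nm fluorescence intensity with signal-to-noise per printed feature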
# [17] = small-molecule microarray binders of probe aShh, primary screen, biochemical, biotinylated probe, 635/667 nm fluorescence (AID 1114); settings: higher = more signal;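 note: probe is biotin-labelled aShh protein from a stem cell growth factor screen; measures binding of labelled protein to compounds printed on the slide; score merges feature fluorescence at 667 nm with signal-to-noise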
# [18] = small-molecule microarray binders of probe aNog, primary screen, biochemical, biotinylated probe, 635/667 nm fluorescence (AID 1115); settings: higher = more signal;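 note: probe is biotinylated aNog protein used at 0.15 µg/mL for 1 h at 4 C; z-score combines 667 nm fluorescence of each spot with its signal to noise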
# [19] = biological target: Torsin-1A-interacting protein 1 (Homo sapiens) (UniProt Q5JTV8); experiment: LAP1 binders from COS7 cell lysate, primary screen, small-molecule microarray, 635/667 nm fluorescence (AID 1116); settings: COS7-hLAP1 lysate binding, 635 nm fluorescence, higher = more signal
# [20] = biological target: Alpha-bungarotoxin (Bungarus multicinctus) (UniProt P60615); experiment: alpha-bungarotoxin binders on microarray, profiling panel, artefact control for SMM control protein annotation, biochemical, small-molecule microarray, Alexa647 label, 635/667 nm fluorescence (AID 1117); settings: alpha-BTX-A647 binding fluorescence, higher = more signal
# Sequence of Alpha-bungarotoxin (Bungarus multicinctus) (P60615 whole entry, looked up): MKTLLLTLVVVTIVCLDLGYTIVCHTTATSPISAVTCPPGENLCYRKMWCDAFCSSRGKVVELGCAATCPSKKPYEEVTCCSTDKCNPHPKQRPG
# Sequence of Dickkopf-related protein 1 (Homo sapiens) (O94907 whole entry, looked up): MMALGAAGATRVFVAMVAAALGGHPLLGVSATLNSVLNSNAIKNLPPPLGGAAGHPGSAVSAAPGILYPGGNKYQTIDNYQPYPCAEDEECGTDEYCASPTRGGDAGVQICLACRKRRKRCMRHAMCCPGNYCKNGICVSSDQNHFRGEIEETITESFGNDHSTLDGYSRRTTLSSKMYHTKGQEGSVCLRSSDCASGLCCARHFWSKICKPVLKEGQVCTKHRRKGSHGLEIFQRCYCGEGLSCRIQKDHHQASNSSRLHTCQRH
# Sequence of Follistatin-related protein 3 (Homo sapiens) (O95633 whole entry, looked up): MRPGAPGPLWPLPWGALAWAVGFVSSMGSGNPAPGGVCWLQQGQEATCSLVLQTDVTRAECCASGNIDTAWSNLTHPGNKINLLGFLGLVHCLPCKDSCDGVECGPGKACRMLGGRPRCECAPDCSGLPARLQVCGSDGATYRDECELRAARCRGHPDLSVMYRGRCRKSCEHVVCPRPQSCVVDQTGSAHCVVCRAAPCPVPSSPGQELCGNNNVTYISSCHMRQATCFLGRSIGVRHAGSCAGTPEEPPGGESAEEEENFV
# Sequence of Torsin-1A-interacting protein 1 (Homo sapiens) (Q5JTV8 whole entry, looked up): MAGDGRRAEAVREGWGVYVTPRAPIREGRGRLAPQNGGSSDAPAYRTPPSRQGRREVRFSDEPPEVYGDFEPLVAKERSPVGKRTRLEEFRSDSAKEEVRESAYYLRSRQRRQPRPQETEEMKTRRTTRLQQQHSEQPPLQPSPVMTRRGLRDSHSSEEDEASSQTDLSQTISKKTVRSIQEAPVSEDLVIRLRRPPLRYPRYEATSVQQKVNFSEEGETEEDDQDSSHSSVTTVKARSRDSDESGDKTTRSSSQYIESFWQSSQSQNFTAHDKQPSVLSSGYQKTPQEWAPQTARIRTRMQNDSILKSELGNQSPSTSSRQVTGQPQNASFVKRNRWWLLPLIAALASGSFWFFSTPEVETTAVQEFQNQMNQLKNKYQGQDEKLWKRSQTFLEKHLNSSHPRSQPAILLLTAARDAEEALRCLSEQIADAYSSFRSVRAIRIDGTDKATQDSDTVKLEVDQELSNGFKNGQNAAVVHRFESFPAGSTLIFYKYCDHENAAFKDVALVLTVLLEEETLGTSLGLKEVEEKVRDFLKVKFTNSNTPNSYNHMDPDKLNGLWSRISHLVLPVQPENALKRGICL
# Sequence of Epidermal growth factor receptor (Homo sapiens) (P00533 whole entry, looked up): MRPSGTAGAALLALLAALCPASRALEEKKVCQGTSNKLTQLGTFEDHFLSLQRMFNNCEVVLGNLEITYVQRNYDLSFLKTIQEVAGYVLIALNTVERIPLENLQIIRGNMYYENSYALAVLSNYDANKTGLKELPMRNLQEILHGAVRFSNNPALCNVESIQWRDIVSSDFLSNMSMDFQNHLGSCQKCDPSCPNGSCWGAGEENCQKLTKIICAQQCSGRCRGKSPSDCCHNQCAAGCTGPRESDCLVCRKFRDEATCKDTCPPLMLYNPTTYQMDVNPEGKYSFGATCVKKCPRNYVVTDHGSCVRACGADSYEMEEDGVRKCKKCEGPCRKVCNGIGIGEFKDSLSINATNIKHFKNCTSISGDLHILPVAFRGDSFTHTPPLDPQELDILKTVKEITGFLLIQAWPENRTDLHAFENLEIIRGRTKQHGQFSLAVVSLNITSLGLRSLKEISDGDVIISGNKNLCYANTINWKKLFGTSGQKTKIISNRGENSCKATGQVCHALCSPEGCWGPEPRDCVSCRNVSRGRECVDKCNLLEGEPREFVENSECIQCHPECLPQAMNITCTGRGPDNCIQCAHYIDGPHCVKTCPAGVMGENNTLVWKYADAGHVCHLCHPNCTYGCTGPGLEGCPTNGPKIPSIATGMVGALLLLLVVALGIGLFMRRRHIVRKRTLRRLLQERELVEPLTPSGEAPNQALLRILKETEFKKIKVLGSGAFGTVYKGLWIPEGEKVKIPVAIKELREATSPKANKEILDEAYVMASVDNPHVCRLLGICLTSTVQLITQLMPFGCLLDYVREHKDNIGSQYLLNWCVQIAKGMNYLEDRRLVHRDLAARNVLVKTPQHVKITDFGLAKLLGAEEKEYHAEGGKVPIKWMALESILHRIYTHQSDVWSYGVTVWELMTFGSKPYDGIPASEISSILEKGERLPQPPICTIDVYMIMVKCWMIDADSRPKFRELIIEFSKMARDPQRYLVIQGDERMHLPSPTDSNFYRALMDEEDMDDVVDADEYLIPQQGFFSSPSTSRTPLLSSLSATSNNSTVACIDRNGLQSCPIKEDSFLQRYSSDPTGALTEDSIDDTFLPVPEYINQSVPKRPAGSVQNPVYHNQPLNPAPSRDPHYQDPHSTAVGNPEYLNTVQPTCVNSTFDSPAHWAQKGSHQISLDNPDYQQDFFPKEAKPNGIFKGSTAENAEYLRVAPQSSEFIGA
# Sequence of Left-right determination factor 2 (Homo sapiens) (O00292 whole entry, looked up): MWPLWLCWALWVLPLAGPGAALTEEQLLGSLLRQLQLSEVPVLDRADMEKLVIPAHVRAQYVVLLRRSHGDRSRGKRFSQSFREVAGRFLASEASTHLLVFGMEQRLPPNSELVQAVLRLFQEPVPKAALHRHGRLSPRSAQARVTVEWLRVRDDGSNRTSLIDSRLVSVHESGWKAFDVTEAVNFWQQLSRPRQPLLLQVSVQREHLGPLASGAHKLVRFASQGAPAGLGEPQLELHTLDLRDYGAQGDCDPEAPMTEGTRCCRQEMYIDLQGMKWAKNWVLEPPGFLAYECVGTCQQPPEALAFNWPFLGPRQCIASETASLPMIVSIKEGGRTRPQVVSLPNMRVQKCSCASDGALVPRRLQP
# Sequence of Fibroblast growth factor 10 (Homo sapiens) (O15520 whole entry, looked up): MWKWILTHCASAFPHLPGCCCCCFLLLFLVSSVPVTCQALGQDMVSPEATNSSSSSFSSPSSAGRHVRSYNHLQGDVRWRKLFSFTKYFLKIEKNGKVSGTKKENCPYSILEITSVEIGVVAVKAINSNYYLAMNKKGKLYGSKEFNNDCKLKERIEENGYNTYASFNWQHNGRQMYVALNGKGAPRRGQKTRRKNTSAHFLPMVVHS
SMILES,composite z-score [1],composite z-score [2],composite z-score [3],z-score [4],composite z-score [5],composite z-score [6],composite z-score [7],composite z-score [8],composite z-score [9],composite z-score [10],composite z-score [11],z-score [12],composite z-score [13],composite z-score [14],composite z-score [15],composite z-score [16],composite z-score [17],composite z-score [18],composite z-score [19],composite z-score [20]
CCCNC(=O)OC[C@H]1O[C@H](CCON=C(C)C)C=C[C@@H]1Oc1ccc(OC)cc1,0.415,0.325,0.707,-0.0557 (inactive),0.325,-0.515,-0.0864,-0.125,-0.288,1.23,-0.599,-1.12,-0.143,0.608,0.304,-0.0887,-0.282,-0.0927,0.587,-0.132
C#CCCCON=C1C[C@@H](O)[C@@H](O)[C@@H]2[C@@H]3C(=O)N(C(C)(C)C)C(=O)[C@@H]3CC[C@@H]12,0.856,1.19,1.28,0.624 (inactive),-0.624,-0.545,-0.306,-0.576,-1.1,0.477,0.0592,1.17,-0.442,-0.389,-0.165,-0.0721,-0.338,0.305,0.805,0.323
CC(C)CON=C1C[C@@H](O)[C@@H](O)[C@@H]2[C@@H]3C(=O)N(Cc4ccc5c(c4)OCO5)C(=O)[C@@H]3CC[C@H]12,0.191,-0.222,-0.608,0.31 (inactive),1.14,0.589,0.216,0.671,0.178,-0.374,1.33,-1.24,0.375,-0.382,-0.576,0.0044,-0.291,-0.467,0.54,0.411
COC(=O)CC=C[C@@H](C)[C@@H](C=NO[C@@H]1O[C@H](COC(C)=O)[C@@H](OC(C)=O)[C@H](OC(C)=O)[C@H]1OC(C)=O)NS(=O)(=O)c1ccc(C)cc1,-0.119,-0.268,-0.645,-0.15 (inactive),0.626,-0.448,0.504,-0.212,0.833,-1.58,-0.296,-0.594,0.599,-0.881,-1.69,-0.124,-0.221,-0.158,-0.441,-1
CC(C)CON=C1C[C@@H](O)[C@@H](O)[C@@H]2[C@@H]3C(=O)N(C(C)(C)C)C(=O)[C@@H]3CC[C@H]12,0.801,0.454,0.562,0.886 (inactive),-0.294,-0.516,-0.205,-0.743,-0.82,-0.576,1.05,-0.451,-0.23,-0.302,0.412,-0.124,-0.262,0.0589,0.274,1.5
COC(=O)CC=C[C@@H](C)[C@@H](C=NO[C@H](C)c1cn([C@H](CO)Cc2ccccc2)nn1)NS(=O)(=O)c1ccc(C)cc1,0.182,0.0644,-0.0281,0.0956 (inactive),0.532,0.0796,0.264,0.226,0.0568,-0.119,0.37,-1.35,0.483,0.333,-0.215,-0.152,0.178,-0.0196,1.42,1.56
